Reference: PubChem BioAssay (EPA / NIEHS)
“And” between values parts separate entries of the source, which are not always exact repeats. Identical values can stand only once. The source made the active and inactive calls. The calls were made as follows: active = hit-call score of the fitted dose curve at least 0.9, where 1 is the maximum; inactive = score below 0.9.

What follows are compounds tested on Plasminogen activator inhibitor-1 (PAI1), SERPINE1 (gene 5054) (assay: BSK_KF3CT_PAI1: BioMAP Diversity Plus: KF3CT Assay for Plasminogen activator inhibitor-1 (PAI1) Biomarker Activity (AID 2284252)). Settings: primary human keratinocytes with fibroblasts.
Procedure: BSK_KF3CT is a cell-based, multiplexed-readout assay that uses keratinocytes and foreskin fibroblasts, a human skin primary cell co-culture, with measurements taken at 24 hours after chemical dosing in a 96-well plate.BSK_KF3CT_PAI1 is an assay component measured in the BSK_KF3CT assay. It measures PAI-1 antibody related to regulation of gene expression using ELISA technology.Data from the assay component BSK_KF3CT_PAI1 was analyzed at the endpoint, BSK_KF3CT_PAI1, in the positive analysis fitting direction relative to DMSO as the negative control and baseline of activity. Using a type of binding reporter, gain or loss-of-signal activity can be used to understand protein changes. To generalize the intended target to other relatable targets, this assay endpoint is annotated to the 'cytokine' intended target family, where the subfamily is 'plasmogen activator inhibitor'.
The levels of cell surface (or secreted, indicated by the prefix "s") biomarker endpoints were measured by ELISA. Overt cytotoxicity to cells in confluent adherent cultures (all systems other than the BT system) was assessed by measuring total protein levels using sulforhodamine B (SRB) staining in parallel cultures at the time of biomarker measurements, indicated as SRB endpoints. For proliferation assays for adherent cell types, individual cell types are cultured at sub-confluence and relative cell numbers quantified by SRB staining at time points optimized for each system (48 h: 3C and CASM3C systems; 72 h: BT and HDF3CGF systems; 96 h: SAg system). SRB was performed by staining cells with 0.1% SRB after fixation with 10% TCA and reading wells at 560 nm.Viability and proliferation of PBMC (T cells) was quantified by Alamar Blue reduction for the SAg and BT systems. For PBMC viability (referred to as PBMC Cytotoxicity within the assay endpoint names), cells were plated (75,000/well in a 96-well plate) and then chemical samples added for 1 h before addition of activators, SEB and TSST-1 (20 ng/mL final concentration each). Cells were incubated for 90 h. Then, Alamar Blue (20 uL/well) (Invitrogen, Cat DAL1100) was added for 6 h, and the plates were read with a fluorescence microplate reader at 546/580 nm (excitation/emission). For PBMC proliferation, cells were plated and activated as above but incubated for only 16 h prior to addition of Alamar Blue. Plates were read after 6 h.

Question: Which outcome does the source give for `O=C(O)C(F)(F)OC(F)(F)C(F)(F)OC(F)(F)C(F)(F)C(F)(F)C(F)(F)F` here?
Answer: inactive

Question: For `CC(C)CCCC(C)(C)O`, which outcome is on record?
Answer: inactive

Question: Which AC50 does the source give for `OCC(F)(OC(F)(F)C(F)(OC(F)(F)C(F)(F)C(F)(F)F)C(F)(F)F)C(F)(F)F` (stereo not drawn) here?
Answer: 5 µM (active) and 4.79 µM (active)

Question: Which outcome does the source give for `CCCO[Si](OCCC)(OCCC)OCCC` here?
Answer: inactive

Question: For `C=C(C)C(=O)OCCC(F)(F)C(F)(F)C(F)(F)C(F)(F)C(F)(F)C(F)(F)C(F)(F)C(F)(F)F`, which outcome is on record?
Answer: inactive

Question: With `CC(=O)c1ccc(C)cc1` as the compound, how does the outcome read?
Answer: inactive

Question: For `c1ccc(OCCOc2ccccc2)cc1`, which outcome is on record?
Answer: inactive

Question: How did the outcome turn out when `C=C(F)C(=O)OC(C(F)(F)F)C(F)(F)F` was run?
Answer: inactive

Question: How did the outcome turn out when `CCCCN(CCO)CCO` was run?
Answer: inactive

Question: For `O=S(=O)(O)C(F)(F)C(F)(F)OC(F)(F)C(F)(F)F`, which outcome is on record?
Answer: inactive

Question: Which outcome does the source give for `CC(C)(CO)CO` here?
Answer: inactive

Question: Which outcome does the source give for `O=C(O)C(F)(F)C(F)(F)C(F)(F)C(F)(F)C(F)(F)C(F)(F)C(F)(F)C(F)F` here?
Answer: inactive

Question: Which outcome does the source give for `CCn1cc(C(=O)O)c(=O)c2ccc(C)nc21` here?
Answer: inactive
